Records with an inconclusive call do not appear. Active and inactive are the calls of the source. Unless noted, calls follow the shape of the dose curve; as a rule, active = well fitted curve in the direction sought with a large enough effect in the repeat runs; inconclusive = weak or mixed curves; inactive = no such curve, though single readings can be large; an effect the other way counts as inactive or inconclusive.
Key:
[1] = qHTS assay to identify small molecule agonists of the RXR signaling pathway - cell viability counter screen (AID 1159529);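 also: HEK 293T cells carrying an RXR-alpha UAS beta-lactamase reporter; series mostly up to about 77 µM; nearly all actives have a fitted effect of over 50% in size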
Method in brief: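 Viability read-out for the RXR-alpha agonist qHTS: luminescent CellTiter-Glo signal after 30 min at RT. HEK 293T bla reporter cells, 2% charcoal-stripped FBS, 16 hr compound incubation; tetraoctyl ammonium bromide as cytotoxic control.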

[2] = qHTS assay to identify small molecule antagonists of the retinoid acid receptor (RAR) signaling pathway - cell viability counter screen (AID 1159551); also: nearly all actives have a fitted effect of over 35% in size
Method in brief: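 ATP-based viability, C3RL4 cells, 6 h at 37 C with 1 uM final retinol co-added after compound; luminescence read 30 min post CellTiter-Glo, RT.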

[3] = qHTS assay to identify small molecule antagonists of the estrogen related receptor (ERR) signaling pathway from Tox21 library - cell viability counter screen (AID 1224834); also: nearly all actives have a fitted effect of over 30% in size
Method in brief: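 Compounds in DMSO were pinned onto ERR cells that had been incubated for 6 h, and the plates were held at 37 C for 17.5 h. CellTiter-Fluor reagent was then added and fluorescence was measured after 30 min.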

[4] = biological target: Luciferin 4-monooxygenase (Photinus pyralis) (UniProt P08659); test: qHTS assay to identify small molecule inhibitors of firefly luciferase (AID 1224835); also: nearly all actives have a fitted effect of over 25% in size; also: potency is read from the fitted curve at half-maximal effect; as to activity change, negative = inhibition: series mostly up to about 120 µM
Sequence of Luciferin 4-monooxygenase (Photinus pyralis) (P08659 whole entry, looked up): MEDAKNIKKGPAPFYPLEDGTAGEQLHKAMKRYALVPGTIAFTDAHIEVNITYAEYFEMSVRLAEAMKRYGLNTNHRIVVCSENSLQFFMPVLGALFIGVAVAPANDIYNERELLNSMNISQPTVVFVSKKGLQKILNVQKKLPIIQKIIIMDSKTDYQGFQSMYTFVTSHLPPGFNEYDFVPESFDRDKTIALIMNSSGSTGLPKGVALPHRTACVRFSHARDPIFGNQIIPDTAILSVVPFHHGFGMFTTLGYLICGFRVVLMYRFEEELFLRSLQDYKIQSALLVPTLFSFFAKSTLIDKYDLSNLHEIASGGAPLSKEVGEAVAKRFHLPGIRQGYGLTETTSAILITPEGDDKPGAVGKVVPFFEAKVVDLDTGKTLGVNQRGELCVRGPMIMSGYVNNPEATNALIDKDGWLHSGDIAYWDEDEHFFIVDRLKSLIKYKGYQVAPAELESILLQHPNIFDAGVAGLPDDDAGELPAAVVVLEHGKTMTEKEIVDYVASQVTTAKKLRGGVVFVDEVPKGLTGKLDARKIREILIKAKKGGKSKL
Method in brief: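 Quantitative HTS format; KM concentrations of both substrates. Purified P. pyralis FLuc activity quantified from luminescence images.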

[5] = qHTS assay to identify small molecule agonists of the constitutive androstane receptor (CAR) signaling pathway - cell viability counter screen (AID 1224836); also: series mostly up to about 92 µM; nearly all actives have a fitted effect of over 45% in size
Method in brief: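 Multiplexed viability check: HepG2-CYP2B6-hCAR cells, 15-point compound dosing, 0.75 uM PK11195 final, 23 h at 37 C, CellTiter-Fluor fluorescence.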

[6] = qHTS assay to identify small molecule antagonists of the constitutive androstane receptor (CAR) signaling pathway - cell viability counter screen (AID 1224837); also: series mostly up to about 92 µM; nearly all actives have a fitted effect of over 45% in size
Method in brief: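 Cells are seeded, rested 4 hr at 37 C/5% CO2, dosed with compound (15-point series) and 50 nM CITCO, incubated a further 23 hr, and then CellTiter-Fluor reagent is added before fluorescence is read. The line is HepG2 with stable hCAR and CYP2B6-2.2kb.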

[7] = biological target: Nuclear receptor subfamily 1 group I member 3 (Homo sapiens) (UniProt Q14994); test: qHTS assay to identify small molecule antagonists of the constitutive androstane receptor (CAR) signaling pathway (AID 1224838);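 also: HepG2 cells stably expressing hCAR with CYP2B6 luciferase reporter stimulated by CITCO; nearly all actives have a fitted effect of over 40% in size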
Sequence of Nuclear receptor subfamily 1 group I member 3 (Homo sapiens) (Q14994 whole entry, looked up): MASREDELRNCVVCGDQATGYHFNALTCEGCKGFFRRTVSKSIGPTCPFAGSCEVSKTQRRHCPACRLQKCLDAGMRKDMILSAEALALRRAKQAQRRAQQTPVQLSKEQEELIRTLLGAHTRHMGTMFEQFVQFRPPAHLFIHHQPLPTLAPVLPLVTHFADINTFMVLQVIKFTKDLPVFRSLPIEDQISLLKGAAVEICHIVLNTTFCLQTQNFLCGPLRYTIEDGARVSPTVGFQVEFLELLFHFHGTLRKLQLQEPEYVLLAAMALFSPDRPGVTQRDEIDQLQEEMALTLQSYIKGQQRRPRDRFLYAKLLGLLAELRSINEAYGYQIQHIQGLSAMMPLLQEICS
Method in brief: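 Luminescence from a CYP2B6-2.2kb promoter reporter in hCAR-expressing HepG2 cells reflects CAR signaling. Cells received compounds at 15 concentrations and 50 nM CITCO (final), then incubated 24 h at 37 C/5% CO2.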

[8] = biological target: Nuclear receptor subfamily 1 group I member 3 (Homo sapiens) (UniProt Q14994); test: qHTS assay to identify small molecule agonists of the constitutive androstane receptor (CAR) signaling pathway (AID 1224839);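 also: HepG2 cells stably carrying human CAR and a CYP2B6 luciferase reporter; series mostly up to about 92 µM; nearly all actives have a fitted effect of over 15% in size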
Method in brief: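 Using human hepatoma HepG2 cells engineered with hCAR and a CYP2B6-2.2kb reporter, 15-concentration compound series were incubated 24 h alongside PK11195 at 0.75 uM final, with luminescence quantified afterwards.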

[9] = qHTS assay to identify small molecule antagonists of the estrogen related receptor signaling pathway with the pleiotropic PPARgamma coactivator (PGC) from Tox21 10K library - cell viability counter screen (AID 1224840; active = well fitted cell-killing curve with a large enough effect in the repeat runs, not every such curve was filed as active; also: nearly all actives have a fitted effect of over 40% in size)
Method in brief: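 Cell viability is measured by CellTiter-Fluor fluorescence in PGC/ERR cells that receive compounds after a 6-hour attachment period and are then incubated 17.5 hours at 37 C.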

[10] = qHTS assay to identify small molecule antagonists of the estrogen related receptor (ERR) signaling pathway - cell viability counter screen (AID 1224818);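 also: series mostly up to about 46 µM; viability measured after 17.5 h of compound exposure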
Method in brief: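 Quantitative high-throughput viability counter screen in ERR cells. Compounds (DMSO) incubated 17.5 h at 37 C; read-out was CellTiter-Fluor fluorescence.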

[11] = qHTS assay to identify small molecule antagonists of the estrogen related receptor signaling pathway with the pleiotropic PPARgamma coactivator (PGC) cell viability counter screen (AID 1224822; also: series mostly up to about 46 µM)
Method in brief: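 Cytotoxicity in the PGC/ERR cell line is assessed with CellTiter-Fluor, read as fluorescence intensity 30 min after reagent addition, following 17.5 h compound treatment at 37 C.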

[12] = biological target: Thyrotropin receptor (Homo sapiens) (UniProt P16473); test: qHTS assay to identify small molecule agonists of the thyroid stimulating hormone receptor (TSHR) signaling pathway (AID 1224843; calls by dose curve; also: nearly all actives have a fitted effect of over 45% in size)
Sequence of Thyrotropin receptor (Homo sapiens) (P16473 whole entry, looked up): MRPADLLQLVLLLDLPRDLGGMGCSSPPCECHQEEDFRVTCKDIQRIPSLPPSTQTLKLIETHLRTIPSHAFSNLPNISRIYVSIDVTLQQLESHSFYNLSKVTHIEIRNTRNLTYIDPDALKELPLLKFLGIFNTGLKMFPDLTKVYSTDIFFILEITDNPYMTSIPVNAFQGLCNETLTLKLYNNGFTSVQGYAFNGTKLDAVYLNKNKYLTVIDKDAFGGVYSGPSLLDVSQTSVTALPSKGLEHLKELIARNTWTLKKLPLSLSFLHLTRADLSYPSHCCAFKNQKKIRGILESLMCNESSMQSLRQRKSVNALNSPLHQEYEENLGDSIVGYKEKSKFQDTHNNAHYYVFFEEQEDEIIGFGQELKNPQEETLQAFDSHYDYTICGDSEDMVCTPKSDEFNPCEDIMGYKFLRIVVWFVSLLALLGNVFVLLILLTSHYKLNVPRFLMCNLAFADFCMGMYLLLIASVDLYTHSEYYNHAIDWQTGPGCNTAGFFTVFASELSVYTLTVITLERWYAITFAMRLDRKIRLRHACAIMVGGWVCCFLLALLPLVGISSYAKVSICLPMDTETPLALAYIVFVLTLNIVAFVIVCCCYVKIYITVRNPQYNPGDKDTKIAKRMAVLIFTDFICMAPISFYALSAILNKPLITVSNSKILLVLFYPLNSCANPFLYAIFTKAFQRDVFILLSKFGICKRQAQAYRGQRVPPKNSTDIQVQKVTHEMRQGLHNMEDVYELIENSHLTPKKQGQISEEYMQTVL
Method in brief: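 Using 15 concentrations per compound in triplicate, cAMP production was monitored in TSHR-HEK293 cells after 30 min compound incubation at RT; HTRF reagents followed, with fluorescence intensity recorded after 1 h.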

[13] = qHTS assay to identify small molecule agonists of the retinoic acid receptor (RAR) signaling pathway (AID 1159553)
Method in brief: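 Quantitative high-throughput format: the Tox21 10K library was tested on C3RL4 RARE-luciferase cells for 6 hr at 37 C and 5% CO2, with luminescence measured after a 30 min room-temperature reagent step.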

[14] = qHTS assay to identify small molecule antagonists of the estrogen related receptor signaling pathway with the pleiotropic PPARgamma coactivator (PGC) from Tox21 10K library (AID 1224841; call rule not given here; also: actives are mostly falling curves and most rising ones were filed inactive; nearly all actives have a fitted effect of over 50% in size; also: potency is read from the fitted curve at half-maximal effect; as to activity, negative = inhibition: series mostly up to about 92 µM)
Method in brief: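 Cells stably carrying the PGC/ERR reporter, seeded at 2,000 per well, received pin-transferred compounds 6 h post-plating. Exposure lasted 18 h at 37 C. Signal: One-Glo luminescence.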

[15] = qHTS assay to identify small molecule agonists of the estrogen related receptor signaling pathway with the pleiotropic PPARgamma coactivator (PGC) from Tox21 10K library (AID 1224842); also: nearly all actives have a fitted effect of over 15% in size
Method in brief: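 PGC/ERR reporter cells (NTP line) were seeded 2,000 per well, rested 6 h at 37 C/5% CO2, then pin-dosed with compounds in DMSO for 18 h at 37 C; luciferase read by One-Glo luminescence after 30 min at room temperature.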
% is scaled to controls: 0 for no effect and ±100 for the full control effect.

NC(=O)N1c2ccccc2CC(=O)c2ccccc21
inactive: Potency [1] | outcome [2] | Potency [3] | Potency [4] | outcome [5] | outcome [6] | Potency [7] | Potency [8] | outcome [9]

CC[N+](CC)(CC)CCOc1cccc(OCC[N+](CC)(CC)CC)c1OCC[N+](CC)(CC)CC
inactive: Potency [1] | outcome [2] | outcome [10] | outcome [11] | Potency [3] | Potency [4] | outcome [5] | outcome [6] | Potency [7] | Potency [8] | outcome [9] | Potency [12]

O=S(=O)(O)c1cccc2c(S(=O)(=O)O)cccc12
inactive: Potency [1] | outcome [2] | Potency [13] | Potency [3] | Potency [4] | outcome [5] | outcome [6] | Potency [7] | Potency [8] | outcome [9] | Potency [14] | Potency [15] | Potency [12]

NCCCC(N)(C(=O)O)C(F)F (stereo unspecified)
inactive: Potency [1] | outcome [2] | Potency [13] | outcome [10] | outcome [11] | Potency [3] | Potency [4] | outcome [5] | outcome [6] | outcome [9] | Potency [12]

NO
inactive: Potency [1] | outcome [2] | Potency [13] | outcome [10] | outcome [11] | Potency [3] | outcome [5] | outcome [6] | outcome [9] | Potency [12]

CC(C)(C)C(=O)Oc1ccc(S(=O)(=O)Nc2ccccc2C(=O)NCC(=O)O)cc1
inactive: Potency [1] | outcome [2] | Potency [13] | outcome [10] | outcome [11] | Potency [3] | outcome [5] | outcome [6] | Potency [7] | Potency [8] | outcome [9]

OCCc1ccccn1
inactive: Potency [1] | outcome [2] | Potency [3] | Potency [4] | outcome [5] | outcome [6] | Potency [7] | Potency [8] | outcome [9]

Cc1cc(C)c(N=Nc2c(O)c(S(=O)(=O)O)cc3cc(S(=O)(=O)O)ccc23)cc1C
inactive: activity change, negative = cytotoxicity [1] -2.64% [at 6.97 µM] | activity change, negative = cytotoxicity [2] 0.446% [at 8.39 µM] | viability change, negative = cytotoxic [3] -4.92% [at 8.39 µM] | activity change, negative = inhibition [4] -6.78% [at 10.5 µM] | viability change, negative = cytotoxic [5] -15.6% [at 8.39 µM] | activity change, negative = cytotoxicity [6] 0.232% [at 8.39 µM] | activity, negative = inhibition [7] -3.25% [at 8.39 µM] | activation [8] 7.37% [at 8.39 µM] | viability change, negative = cytotoxic [9] -4.24% [at 8.39 µM] | activation [15] -8.18% [at 8.39 µM]
active: Potency [14] 0.959 µM

CC(C)CCCO
inactive: Potency [1] | outcome [2] | Potency [13] | Potency [3] | Potency [4] | outcome [5] | outcome [6] | outcome [9] | Potency [12]

Cc1ccc(C(=O)c2ccc(CC(=O)O)n2C)cc1
active: Potency [4] 15.5 µM
inactive: Potency [1] | outcome [2] | Potency [13] | Potency [3] | outcome [5] | outcome [6] | Potency [7] | Potency [8] | outcome [9] | Potency [14] | Potency [15] | Potency [12]

C[N+]12CCC(CC1)C(OC(=O)C(O)(c1ccccc1)c1ccccc1)C2 (stereo unspecified)
inactive: Potency [1] | outcome [2] | Potency [13] | Potency [3] | Potency [4] | outcome [5] | outcome [6] | Potency [7] | Potency [8] | outcome [9] | Potency [15] | Potency [12]

CC1=NS(=O)(=O)c2cc(Cl)ccc2N1
inactive: Potency [1] | outcome [2] | outcome [10] | Potency [3] | Potency [4] | outcome [5] | outcome [6] | Potency [7] | Potency [8] | outcome [9] | Potency [12]

CCCCN(CCC(=O)OCC)C(C)=O
inactive: Potency [1] | outcome [2] | Potency [3] | Potency [4] | outcome [5] | outcome [6] | Potency [7] | Potency [8] | outcome [9]

O=S(=O)(O)c1cc(O)c(O)c(S(=O)(=O)O)c1
inactive: Potency [1] | outcome [2] | Potency [3] | Potency [4] | outcome [5] | outcome [6] | Potency [7] | Potency [8] | outcome [9]

C[N+]1(CC2COC(c3ccccc3)(c3ccccc3)O2)CCCCC1 (stereo unspecified)
inactive: activity change, negative = cytotoxicity [1] -2.46% [at 15.8 µM] | activity change, negative = cytotoxicity [2] -0.8% [at 19 µM] | Potency [13] | viability change, negative = cytotoxic [3] 7.36% [at 19 µM] | activity change, negative = inhibition [4] -3.43% [at 23.6 µM] | viability change, negative = cytotoxic [5] 1.16% [at 19 µM] | activity change, negative = cytotoxicity [6] 4.57% [at 19 µM] | activity, negative = inhibition [7] -9.35% [at 19 µM] | activation [8] -2.79% [at 19 µM] | viability change, negative = cytotoxic [9] -2.82% [at 19 µM] | activation [15] 0.389% [at 19 µM]

Cc1nc2ccc(CN(C)c3ccc(C(=O)N[C@@H](CCC(=O)O)C(=O)O)s3)cc2c(=O)[nH]1
inactive: Potency [1] | outcome [2] | Potency [3] | Potency [4] | outcome [5] | outcome [6] | Potency [7] | Potency [8] | outcome [9]

Cc1ncc(COP(=O)(O)O)c(C=O)c1O
inactive: Potency [1] | outcome [2] | Potency [13] | Potency [3] | Potency [4] | outcome [5] | outcome [6] | Potency [7] | Potency [8] | outcome [9] | Potency [12]

C1CCC2(CCCCO2)OC1
inactive: Potency [1] | outcome [2] | Potency [3] | Potency [4] | outcome [5] | outcome [6] | Potency [7] | Potency [8] | outcome [9]

CCOC(=O)COC(=O)c1ccccc1C(=O)OCC
inactive: Potency [1] | outcome [2] | Potency [3] | Potency [4] | outcome [5] | outcome [6] | Potency [7] | Potency [8] | outcome [9] | Potency [14] | Potency [15] | Potency [12]
